Out of some 390,000 compounds screened, about 17,000 (4.4%) were called active. Where a call stands in place of a potency, no number is given. Inconclusive results (about 8%) are left out. Calls come from the whole dose curve; as a rule, active = well fitted inhibition curve with a large enough effect; inconclusive = small, poorly fitted or top-dose-only effect; inactive = no such curve, though single readings can be large or run the other way. This excerpt belongs to a sample that is enriched for actives.
Potency is the fitted concentration of half-maximal effect.

Lysine-specific demethylase 4A (Homo sapiens), sequence (O75164 whole entry, looked up, the tested form may be a part): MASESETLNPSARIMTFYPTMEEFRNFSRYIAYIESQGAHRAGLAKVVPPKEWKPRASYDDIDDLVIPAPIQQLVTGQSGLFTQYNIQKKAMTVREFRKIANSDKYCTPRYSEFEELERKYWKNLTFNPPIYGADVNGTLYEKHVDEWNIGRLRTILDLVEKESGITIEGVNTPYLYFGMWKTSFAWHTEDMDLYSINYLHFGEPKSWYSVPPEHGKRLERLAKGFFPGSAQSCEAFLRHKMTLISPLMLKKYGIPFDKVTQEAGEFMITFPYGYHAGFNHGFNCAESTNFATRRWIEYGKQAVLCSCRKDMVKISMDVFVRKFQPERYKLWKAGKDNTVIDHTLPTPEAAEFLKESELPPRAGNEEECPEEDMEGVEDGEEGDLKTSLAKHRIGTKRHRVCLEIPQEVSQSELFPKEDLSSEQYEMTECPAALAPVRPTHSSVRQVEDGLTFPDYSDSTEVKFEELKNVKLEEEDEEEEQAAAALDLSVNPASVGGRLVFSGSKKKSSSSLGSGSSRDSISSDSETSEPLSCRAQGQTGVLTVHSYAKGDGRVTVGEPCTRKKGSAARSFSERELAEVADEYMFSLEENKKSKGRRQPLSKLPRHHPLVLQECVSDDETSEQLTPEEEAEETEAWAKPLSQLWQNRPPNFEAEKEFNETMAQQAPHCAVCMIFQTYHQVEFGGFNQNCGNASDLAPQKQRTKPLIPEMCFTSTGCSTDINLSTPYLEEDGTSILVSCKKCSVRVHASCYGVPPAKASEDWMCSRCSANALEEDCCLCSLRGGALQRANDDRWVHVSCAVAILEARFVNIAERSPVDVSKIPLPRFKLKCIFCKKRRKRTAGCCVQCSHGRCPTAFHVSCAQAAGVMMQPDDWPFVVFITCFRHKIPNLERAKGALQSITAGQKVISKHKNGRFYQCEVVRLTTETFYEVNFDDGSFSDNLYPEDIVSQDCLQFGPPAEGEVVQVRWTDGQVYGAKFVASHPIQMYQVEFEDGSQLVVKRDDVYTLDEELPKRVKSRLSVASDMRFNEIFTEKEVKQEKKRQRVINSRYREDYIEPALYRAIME

The assay addresses Lysine-specific demethylase 4A (Homo sapiens) (UniProt O75164). Nature of the assay: qHTS Assay for Inhibitors of JMJD2A-Tudor Domain. Note: nearly all actives have a fitted effect of over 50% in size. Conditions: AlphaScreen JMJD2A-Tudor / H3K4me3 peptide binding; series mostly up to 114 µM. (In general: Quantitative high-throughput screening tests each substance at several concentrations.)
In the case of `Cc1oc2ccc(O)c(CN3CCCCC3)c2c1C(=O)Nc1cccc(C(F)(F)F)c1`, the Potency entry is “inactive”.

Turning to `COc1ccc(Nc2cc(C(=O)NCCCN(C)c3ccccc3)c3ccccc3n2)c(OC)c1`, the Potency is 15.8 µM (active).

As to `COc1ccccc1C1=Nc2cccc3cccc(c23)N1`, the Potency is 50.1 µM (active).

As to `COc1ccc(Cc2nnc(NS(=O)(=O)Cc3ccccc3)s2)cc1`, the Potency result is “inactive”.

With `CN(C)[C@@H]1C(=O)C(C(N)=O)=C(O)[C@@]2(O)C(=O)C3=C(O)c4c(O)ccc(Cl)c4[C@@H](O)[C@H]3C[C@@H]12`, the Potency is 25.1 µM (active).

`COc1ccc(CN2CCN(Cc3cn(C)nc3-c3ccccc3)CC2CCO)c(C)c1C` (stereo not drawn): the Potency entry was “inactive”.

For the molecule `COc1cccc(CNC(=O)c2ccc3c(c2)sc2nc(-c4cccc(OC)c4)cn23)c1`, the Potency entry was “inactive”.

For `CCOC(=O)c1c(NC(=O)/C=C/c2ccc(OC)cc2)sc2c1CCC(C)C2` (stereo not drawn), the Potency result is “inactive”.

Take `COc1ccccc1C(=O)N(Cc1ccc(C)o1)C1CCS(=O)(=O)C1` (stereo not drawn): the Potency entry was “inactive”.

With `COc1ccc(-c2nc(SCC(=O)N3CCCCC3C)n[nH]2)cc1` (stereo not drawn), the Potency result was “inactive”.

For `O=C(Nc1ccc(S(=O)(=O)Nc2ncccn2)cc1)C12CC3CC(CC(C3)C1)C2`, the Potency entry was “inactive”.

With `O=C(O)CCC(=O)N(Cc1ccccc1)Cc1ccccc1`, the Potency result is “inactive”.

Consider `CCOc1ccc(-c2n[nH]c(=S)n2/N=C/c2cc3c(cc2[N+](=O)[O-])OCO3)cc1`, for which the Potency is 17.8 µM (active).

With `CC(C)Cn1c(-c2ccc(S(=O)(=O)N3CCOCC3)cc2)csc1=Nc1cc(Cl)ccc1Cl`, the Potency result was “inactive”.

Take `COc1ccc2oc(-c3ccc(C)c(NC(=O)c4sc5ccccc5c4Cl)c3)nc2c1`: the Potency entry is “inactive”.

For `O=C1COc2ccc(S(=O)(=O)Nc3ccc(OC(F)(F)F)cc3)cc2N1`, the Potency entry was “inactive”.

With `COc1ccc(OCCCCN2CCC(C)CC2)cc1`, the Potency was 20 µM (active).

Regarding `O=C(CCc1n[nH]c(=O)[nH]c1=O)N/N=C/c1ccc(Br)o1`, the Potency result was “inactive”.

With `O=C(CN1CCCCCC1)Nc1ccc(Br)cc1Br`, the Potency result was “inactive”.

Take `COc1ccc(CCNC(=O)CCCCn2c(=O)c3ccccc3n(Cc3ccccc3)c2=O)cc1OC`: the Potency entry is “inactive”.

On to `Cc1cnc(NC(=O)c2ccccn2)s1`, for which the Potency is 56.2 µM (active).

In the case of `Cc1nc2ccccc2nc1N/N=C/c1ccc(O)cc1O`, the Potency was 14.1 µM (active).

Turning to `CCCS(=O)(=O)N1CCC(n2c(C(F)(F)F)nc3cccnc32)CC1`, the Potency entry was “inactive”.

For `C=CCc1ccc(OCC(O)CN2CCN(Cc3ccccc3)CC2)c(OC)c1` (stereo not drawn), the Potency result was “inactive”.

Regarding `CCc1ccccc1NC(=O)Cc1ccc(NC(=O)N2CCCCc3ccccc32)cc1`, the Potency result is “inactive”.

With `COc1cc(C(CC(=O)NCCC(C)C)N2Cc3ccccc3C2=O)cc(OC)c1OC` (stereo not drawn), the Potency result was “inactive”.

In the case of `CCn1c2ccccc2c2nnc(N3CCN(c4cc(C)ccc4C)CC3)nc21`, the Potency entry is “inactive”.

With `CCC(C)Nc1oc(-c2ccc(COc3ccc(Cl)cc3)o2)nc1C#N` (stereo not drawn), the Potency result is “inactive”.

For the molecule `COc1cc(N2CCCC2)c(OC)cc1/C=C(/C#N)c1cccc(Br)c1`, the Potency is 17.8 µM (active).

Consider `Cc1ccc(-c2nn(CCC(=O)Nc3ccc(Cl)c(Cl)c3)c(=O)c3ccccc23)cc1`, for which the Potency result is “inactive”.

Regarding `COc1ccc(SCc2cc(=O)c3ccc(C)c(C)c3[nH]2)cc1`, the Potency result is “inactive”.

As to `O=C(CSc1nccn1-c1cccc(F)c1)NC1CCCC1`, the Potency result is “inactive”.

Turning to `COc1ccc(NC(=O)c2sc3nc[nH]c(=O)c3c2C)cc1`, the Potency entry was “inactive”.

Turning to `CN1CCN(CC(O)COCc2ccc3c(c2)OCO3)CC1` (stereo not drawn), the Potency entry is “inactive”.

Consider `O=C1CN(C(=O)Nc2ccccc2C(F)(F)F)C(c2ccccc2)c2c(sc3c2CCCC3)N1` (stereo not drawn), for which the Potency result was “inactive”.

In the case of `Cc1ccccc1NC(=O)CCOc1ccccc1`, the Potency result is “inactive”.

On to `CCOC(=O)c1c(C)oc2ccc(N(C(=O)c3ccncc3)S(=O)(=O)c3ccc(CC)cc3)cc12`, for which the Potency result was “inactive”.

With `Cn1c(=O)c2c(ncn2CC(=O)Nc2cccc(C(F)(F)F)c2)n(C)c1=O`, the Potency result is “inactive”.

In the case of `CCC(=O)N1CCc2cc(CNS(=O)(=O)c3ccc(Br)s3)ccc21`, the Potency entry was “inactive”.

In the case of `CCOC(=O)c1ccc(N2C(=O)c3[nH]nc(-c4ccccc4)c3C2c2ccc(C(C)C)cc2)cc1` (stereo not drawn), the Potency result is “inactive”.

On to `O=C(CNC(=O)c1ccc2ccccc2c1)Nc1ncccc1O`, for which the Potency was 79.4 µM (active).

As for `COc1cc(/C=N\NC(=O)C2C(=O)NCC2c2ccccc2)cc(OC)c1O` (stereo not drawn), the Potency result was “inactive”.

`COc1ccc(NC(=O)c2ccc3oc(=O)c(S(=O)(=O)c4ccc(F)cc4)cc3c2)c(OC)c1`: the Potency result was “inactive”.

Consider `COc1cc(OC)c(C(=O)NCc2ccc3c(c2)OCO3)cc1OC`, for which the Potency result is “inactive”.

Regarding `CCOc1cccc(/C=N/N2C(=O)CSC2=S)c1O`, the Potency was 20 µM (active).

Consider `CCOc1ccc(NC(=O)CC2C(=O)N(c3cccc(OC)c3)C(=O)N2C2CCCCC2)cc1` (stereo not drawn), for which the Potency entry was “inactive”.

Consider `COc1ccc(/C=C/c2noc(-c3ccccc3O)n2)cc1OC`, for which the Potency result is “inactive”.

For `Cc1cc(C(=O)NNC(=S)NC(C)c2ccccc2)cs1` (stereo not drawn), the Potency entry was “inactive”.

`Nc1ncc(S(=O)(=O)Nc2ccc(OC(F)(F)F)cc2)cn1`: the Potency entry is “inactive”.

As to `O=C(c1ccc(CS(=O)(=O)c2ccccc2)o1)N1CCN(c2ccccc2)CC1`, the Potency was 56.2 µM (active).

As to `CCOc1ccc(N(CC)S(=O)(=O)N2CCCC(C(=O)NCc3ccc(Cl)cc3)C2)cc1` (stereo not drawn), the Potency result is “inactive”.

On to `Cc1c(Cl)cccc1NC(=O)C(=O)NCCc1csc2nc(-c3ccccc3F)nn12`, for which the Potency result was “inactive”.

As for `Oc1ccc(-c2nc3ccc(Cl)cn3c2Nc2ccc3c(c2)OCO3)cc1`, the Potency entry was “inactive”.

`CCOC(=O)C1CCN(C(=O)CSc2c3c(nc4ccc(Cl)cc24)CCCC3)CC1`: the Potency entry was “inactive”.

On to `CC(=O)c1ccc(N2CCN(c3nc4c(S(=O)(=O)c5ccccc5)nnn4c4ccc(Cl)cc34)CC2)cc1`, for which the Potency entry is “inactive”.

On to `COc1ccc(CSc2nnnn2-c2ccc(C(=O)O)cc2)cc1`, for which the Potency result is “inactive”.

For the molecule `O=S(=O)(NCCS(=O)(=O)N1CCN(c2ccccc2)CC1)c1ccc(Cl)cc1`, the Potency entry is “inactive”.

Turning to `CCC(Sc1nc2n[nH]c(C)c2c(=N)n1-c1ccccc1Cl)C(=O)N(CC)CC` (stereo not drawn), the Potency entry is “inactive”.

For `CCc1ccc(CN(Cc2ccco2)C(=O)COc2ccc(Cl)c(C)c2)cc1`, the Potency result was “inactive”.

`CCOc1ccccc1C(=O)NCc1ccc2c(c1)CCN2C(=O)c1ccc(F)cc1`: the Potency entry was “inactive”.

Regarding `O=C(CCn1c(=O)c2sccc2n(Cc2ccc(F)cc2)c1=O)NCc1ccc2c(c1)OCO2`, the Potency entry is “inactive”.

`CC(C)(C)OC(=O)N1CCC(c2c(C(=O)N3CCc4ccccc4C3)cnn2-c2ccc(F)cc2)CC1`: the Potency result is “inactive”.

Regarding `COCCCn1c(SCC(=O)NC2CCCC2)nnc1-c1ccccc1`, the Potency entry is “inactive”.

For the origin of these results see PubChem BioAssay AID504339 (National Center for Advancing Translational Sciences (NCATS), 2011).
